Calls of active or inactive are those of the source. The calls were made as follows: active = hit-call score of the fitted dose curve at least 0.9, where 1 is the maximum; inactive = score below 0.9.
Experiment: ATG_M_61_CIS: Attagene CIS-FACTORIAL HepG2 Assay for M61 Transcription Factor (Internal Marker) (AID 2282937)
Conditions: HepG2 Attagene CIS-FACTORIAL M61 internal marker reporter; actives raise or lower the signal
In short: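 Cells were transfected with reporter units under cis-regulatory promoters, treated with chemicals for 24 h, then lysed for RNA. Reporter transcripts were quantified by RT-PCR and capillary electrophoresis, and activity was fitted bidirectionally against DMSO.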

| SMILES | outcome |
| --- | --- |
| CC1(C)C(C=C(Cl)Cl)C1C(=O)OCc1cccc(Oc2ccccc2)c1 (stereo unspecified) | inactive |
| CCCOC(=O)c1ccc(C(=O)OCCC)nc1 | inactive |
| O=C(Nc1ccc([N+](=O)[O-])cc1Cl)c1cc(Cl)ccc1O | inactive |
| COc1nc(C)nc(NC(=O)NS(=O)(=O)c2ccccc2OCCCl)n1 | inactive |
| N#CSCSc1nc2ccccc2s1 | inactive |
| CCC(O)=C1C(=O)CC(C(=O)O)CC1=O (stereo unspecified) | inactive |
| CSC(=O)c1cccc2nnsc12 | inactive |
| C[C@]12C[C@H](O)[C@H]3[C@@H](CCC4=CC(=O)CC[C@@]43C)[C@@H]1CC[C@@H]2C(=O)CO | inactive |
| O=C(O)C1(C(=O)Nc2ccc(Cl)cc2Cl)CC1 | inactive |
| COC(=O)c1ccc(I)cc1S(=O)(=O)NC(=O)Nc1nc(C)nc(OC)n1 | inactive |
| CC(=O)S[C@@H]1CC2=CC(=O)CC[C@]2(C)[C@H]2CC[C@@]3(C)[C@@H](CC[C@@]34CCC(=O)O4)[C@H]12 | inactive |
| CCNc1nc(N)nc(Cl)n1 | inactive |
| CC(C)CCCCCCc1ccc(O)cc1 | inactive |
| CCCCOC(=O)[C@@H](C)Oc1ccc(Oc2ccc(C(F)(F)F)cn2)cc1 | inactive |
| C#C[C@]1(O)CC[C@H]2[C@@H]3CCC4=CC(=O)CC[C@@H]4[C@H]3CC[C@@]21CC | inactive |
| CCCCC(CC)COC(=O)c1ccccc1C(=O)O (stereo unspecified) | inactive |
| CCOC(=O)[C@H](C)Oc1ccc(Oc2nc3ccc(Cl)cc3o2)cc1 | inactive |
| CC(=O)[C@H]1CC[C@H]2[C@@H]3CCC4=CC(=O)CC[C@]4(C)[C@H]3CC[C@]12C | inactive |
| CCCCOC(=O)C(C)Oc1ccc(Oc2ccc(C(F)(F)F)cn2)cc1 (stereo unspecified) | inactive |
| CCCCC(CC)CN1C(=O)C2C3C=CC(C3)C2C1=O (stereo unspecified) | inactive |
| CCOC(=O)C(C)Oc1ccc(Oc2nc3ccc(Cl)cc3o2)cc1 (stereo unspecified) | inactive |
| CCN(CC)C(=O)c1cccc(C)c1 | inactive |
| COC(=O)c1cccc(C)c1S(=O)(=O)NC(=O)Nc1nc(OCC(F)(F)F)nc(N(C)C)n1 | inactive |
| OB(O)O | inactive |
| CCCCOCCOCCOCc1cc2c(cc1CCC)OCO2 | inactive |
| CCCN(CCC)C(=O)SCC | inactive |
| CCCOC(=O)NCCCN(C)C | inactive |
| c1ccc(Nc2ccccc2)cc1 | inactive |
| CCOC(=O)COc1cc(-n2ncc(C(F)(F)F)c(C)c2=O)c(F)cc1Cl | inactive |
| CCCCCOC(=O)COc1cc(N2C(=O)C3=C(CCCC3)C2=O)c(F)cc1Cl | inactive |

Experiment: ATG_EGR_CIS: Attagene CIS-FACTORIAL HepG2 Assay for human Early Growth Response 1 (EGR1) (AID 2282938)
Conditions: HepG2 Attagene CIS-FACTORIAL EGR reporter mRNA; actives raise or lower the signal
In short: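 Endogenous TF activity in HepG2 liver cells was gauged through cis-promoter reporter constructs transiently transfected. After 24 h dosing, reporter mRNA was quantified by RT-PCR and capillary electrophoresis, and curves fitted in both directions versus DMSO.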

| SMILES | outcome | AC50 |
| --- | --- | --- |
| CC1(C)C(C=C(Cl)Cl)C1C(=O)OCc1cccc(Oc2ccccc2)c1 (stereo unspecified) | inactive | – |
| CCCOC(=O)c1ccc(C(=O)OCCC)nc1 | inactive | – |
| O=C(Nc1ccc([N+](=O)[O-])cc1Cl)c1cc(Cl)ccc1O | – | 894 nM (active) |
| COc1nc(C)nc(NC(=O)NS(=O)(=O)c2ccccc2OCCCl)n1 | inactive | – |
| CCC(O)=C1C(=O)CC(C(=O)O)CC1=O (stereo unspecified) | inactive | – |
| CSC(=O)c1cccc2nnsc12 | inactive | – |
| C[C@]12C[C@H](O)[C@H]3[C@@H](CCC4=CC(=O)CC[C@@]43C)[C@@H]1CC[C@@H]2C(=O)CO | inactive | – |
| O=C(O)C1(C(=O)Nc2ccc(Cl)cc2Cl)CC1 | inactive | – |
| COC(=O)c1ccc(I)cc1S(=O)(=O)NC(=O)Nc1nc(C)nc(OC)n1 | inactive | – |
| CCNc1nc(N)nc(Cl)n1 | inactive | – |
| CCCCOC(=O)[C@@H](C)Oc1ccc(Oc2ccc(C(F)(F)F)cn2)cc1 | inactive | – |
| C#C[C@]1(O)CC[C@H]2[C@@H]3CCC4=CC(=O)CC[C@@H]4[C@H]3CC[C@@]21CC | inactive | – |
| CCCCC(CC)COC(=O)c1ccccc1C(=O)O (stereo unspecified) | inactive | – |
| CCOC(=O)[C@H](C)Oc1ccc(Oc2nc3ccc(Cl)cc3o2)cc1 | inactive | – |
| CCCCOC(=O)C(C)Oc1ccc(Oc2ccc(C(F)(F)F)cn2)cc1 (stereo unspecified) | inactive | – |
| CCCCC(CC)CN1C(=O)C2C3C=CC(C3)C2C1=O (stereo unspecified) | inactive | – |
| CCOC(=O)C(C)Oc1ccc(Oc2nc3ccc(Cl)cc3o2)cc1 (stereo unspecified) | inactive | – |
| CCN(CC)C(=O)c1cccc(C)c1 | inactive | – |
| COC(=O)c1cccc(C)c1S(=O)(=O)NC(=O)Nc1nc(OCC(F)(F)F)nc(N(C)C)n1 | inactive | – |
| OB(O)O | inactive | – |
| CCCCOCCOCCOCc1cc2c(cc1CCC)OCO2 | inactive | – |
| CCCN(CCC)C(=O)SCC | inactive | – |
| CCCOC(=O)NCCCN(C)C | inactive | – |
| c1ccc(Nc2ccccc2)cc1 | inactive | – |
| CCOC(=O)COc1cc(-n2ncc(C(F)(F)F)c(C)c2=O)c(F)cc1Cl | inactive | – |
| CCCCCOC(=O)COc1cc(N2C(=O)C3=C(CCCC3)C2=O)c(F)cc1Cl | inactive | – |

Experiment: ATG_M_19_CIS: Attagene CIS-FACTORIAL HepG2 Assay for M19 Transcription Factor (Internal Marker) (AID 2282939)
Conditions: HepG2 Attagene CIS-FACTORIAL M19 internal marker reporter; actives raise or lower the signal
In short: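 Chemical-treated HepG2 (24 h) with MRTU constructs; reporter transcripts detected by fluorescent RT-PCR fragment analysis on capillary electrophoresis. Internal background marker, DMSO as baseline.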

| SMILES | outcome |
| --- | --- |
| CC1(C)C(C=C(Cl)Cl)C1C(=O)OCc1cccc(Oc2ccccc2)c1 (stereo unspecified) | inactive |
| CCCOC(=O)c1ccc(C(=O)OCCC)nc1 | inactive |
| O=C(Nc1ccc([N+](=O)[O-])cc1Cl)c1cc(Cl)ccc1O | inactive |
| COc1nc(C)nc(NC(=O)NS(=O)(=O)c2ccccc2OCCCl)n1 | inactive |
| N#CSCSc1nc2ccccc2s1 | inactive |
| CCC(O)=C1C(=O)CC(C(=O)O)CC1=O (stereo unspecified) | inactive |
| CSC(=O)c1cccc2nnsc12 | inactive |
| C[C@]12C[C@H](O)[C@H]3[C@@H](CCC4=CC(=O)CC[C@@]43C)[C@@H]1CC[C@@H]2C(=O)CO | inactive |
| O=C(O)C1(C(=O)Nc2ccc(Cl)cc2Cl)CC1 | inactive |
| COC(=O)c1ccc(I)cc1S(=O)(=O)NC(=O)Nc1nc(C)nc(OC)n1 | inactive |
| CC(=O)S[C@@H]1CC2=CC(=O)CC[C@]2(C)[C@H]2CC[C@@]3(C)[C@@H](CC[C@@]34CCC(=O)O4)[C@H]12 | inactive |
| CCNc1nc(N)nc(Cl)n1 | inactive |
| CC(C)CCCCCCc1ccc(O)cc1 | inactive |
| CCCCOC(=O)[C@@H](C)Oc1ccc(Oc2ccc(C(F)(F)F)cn2)cc1 | inactive |
| C#C[C@]1(O)CC[C@H]2[C@@H]3CCC4=CC(=O)CC[C@@H]4[C@H]3CC[C@@]21CC | inactive |
| CCCCC(CC)COC(=O)c1ccccc1C(=O)O (stereo unspecified) | inactive |
| CCOC(=O)[C@H](C)Oc1ccc(Oc2nc3ccc(Cl)cc3o2)cc1 | inactive |
| CC(=O)[C@H]1CC[C@H]2[C@@H]3CCC4=CC(=O)CC[C@]4(C)[C@H]3CC[C@]12C | inactive |
| CCCCOC(=O)C(C)Oc1ccc(Oc2ccc(C(F)(F)F)cn2)cc1 (stereo unspecified) | inactive |
| CCCCC(CC)CN1C(=O)C2C3C=CC(C3)C2C1=O (stereo unspecified) | inactive |
| CCOC(=O)C(C)Oc1ccc(Oc2nc3ccc(Cl)cc3o2)cc1 (stereo unspecified) | inactive |
| CCN(CC)C(=O)c1cccc(C)c1 | inactive |
| COC(=O)c1cccc(C)c1S(=O)(=O)NC(=O)Nc1nc(OCC(F)(F)F)nc(N(C)C)n1 | inactive |
| OB(O)O | inactive |
| CCCCOCCOCCOCc1cc2c(cc1CCC)OCO2 | inactive |
| CCCN(CCC)C(=O)SCC | inactive |
| CCCOC(=O)NCCCN(C)C | inactive |
| c1ccc(Nc2ccccc2)cc1 | inactive |
| CCOC(=O)COc1cc(-n2ncc(C(F)(F)F)c(C)c2=O)c(F)cc1Cl | inactive |
| CCCCCOC(=O)COc1cc(N2C(=O)C3=C(CCCC3)C2=O)c(F)cc1Cl | inactive |
